Nine compounds from the supplement of paper PMC4709259 can be followed below.

SMILES strings stand for the structures. Where a name gives a salt, the structure may show the parent alone. ± gives the standard deviation.

The test relates to Jurkat. Description: cell count relative to DMSO control (fraction of control); higher = more cells (less growth inhibition). The settings on record: 48 h.
Compound `CN(C)c1ccc(O)c2c1C[C@H]1C[C@H]3[C@H](N(C)C)C(=O)C(C(N)=O)=C(O)[C@@]3(O)C(=O)C1=C2O` [Minocycline] (concentration: 2.5 µM) came in with a cell count of 0.894 ± 0.04.
The value for `COc1ccc2cc([C@H](C)C(=O)O)ccc2c1` [Naproxen] (concentration: 25 µM) was 0.661 ± 0.1; that for `CN1CCc2cccc3c2[C@H]1Cc1ccc(O)c(O)c1-3` [Apomorphine·HCl Hemihydrate] (concentration: 2.5 µM) was 0.444 ± 0.071.
Turning to `CC(C)NCC(O)COc1ccc(COCCOC(C)C)cc1` (centres undefined) [Bisoprolol Fumarate] (concentration: 25 µM), the cell count was determined as 0.732 ± 0.035.
The value for `C[N+](C)(C)CCOC(=O)CCC(=O)OCC[N+](C)(C)C` [Succinylcholine Chloride·2H2O] (concentration: 25 µM) was 0.908 ± 0.081.
The value for `CO/N=C(\C(=O)N[C@@H]1C(=O)N2C(C(=O)OC(C)OC(C)=O)=C(COC(N)=O)CS[C@H]12)c1ccco1` (some centres undefined) [Cefuroxime Axetil] (concentration: 25 µM) was 0.895 ± 0.057.
With `CC(C)NCC(O)COc1ccc(CC(N)=O)cc1` (racemic) [(±)-Atenolol] (concentration: 25 µM), the cell count amounted to 1.14 ± 0.087.
Regarding `Cc1ccsc1C(=CCCN1CCC[C@@H](C(=O)O)C1)c1sccc1C` [Tiagabine·HCl] (concentration: 25 µM), the cell count was determined as 0.839 ± 0.013.
Then `O=C1[C@H](CC[C@H](O)c2ccc(F)cc2)[C@@H](c2ccc(O)cc2)N1c1ccc(F)cc1` [Ezetimibe] (concentration: 25 µM), with 0.639 ± 0.061.
